Source: paper PMC9838217, “Structure of SALL4 zinc finger domain reveals link between AT-rich DNA binding and Okihiro syndrome”
Changes are numbered by the printed parent chain.

These sequences were tested against T1, SALL4 ZFC4 WT (HT-SELEX) (Mus musculus, UniProt Q8BX22 870-940) (assay: HT-SELEX; high values mean tight binding). Conditions: protein: recombinant; vector His6-GST; dsDNA, one strand shown.
T1 sequence: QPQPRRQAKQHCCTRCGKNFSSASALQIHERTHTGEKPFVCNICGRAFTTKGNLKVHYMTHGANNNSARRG
Procedure, shortened: (§1)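 Purified recombinant mouse SALL4 zinc finger cluster 4 (residues 870–940, 1 µg) and library DNA (1.5 µg first cycle, 200 ng later) were incubated for 10 min at room temperature in 100 µl of 10 mM Tris–HCl pH 7.5, 50 mM NaCl, poly(dI-dC) and DTT. After Ni2+ bead capture and up to 6 triplicate cycles of selection, DNA was MiSeq-sequenced and scanned for 6-mers. Binding signal is the fold change in each canonical k-mer's read fraction relative to the initial random library.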

Sequence	binding signal [fold-change vs cycle 0]
GGAAGA	0.939 ± 0.0256
ATTTGG	1.02 ± 0.0576
ATGGAG	0.932 ± 0.0365
ACTCCA	0.896 ± 0.0264
AGGATG	0.903 ± 0.0399
ATAGCA	1.2 ± 0.0655
ATACCA	1.39 ± 0.0502
CAAATG	1.063 ± 0.0102

These sequences were tested against T2, SALL4 ZFC4 R900W (HT-SELEX) (Mus musculus, UniProt Q8BX22 870-940, R900W) (assay: HT-SELEX; high values mean tight binding). Conditions: protein: recombinant; vector His6-GST; dsDNA, one strand shown.
T2 sequence: T1 sequence with R31W
Procedure, shortened: as §1

Sequence	binding signal [fold-change vs cycle 0]
GGCCCA	0.126 ± 0.00969
TCGCCA	0.213 ± 0.00577
GGGCCC	0.0676 ± 0.00899
CAGGGC	0.185 ± 0.0225
GCAAGC	0.302 ± 0.00778
ACGGCG	0.0768 ± 0.0155
GCGAGC	0.103 ± 0.00798
AGGCGA	0.276 ± 0.00793
GAGGGC	0.201 ± 0.0133
GAGGCA	0.367 ± 0.0203
ACGTGC	0.314 ± 0.00898
CAATAG	1.34 ± 0.0439
CACAGC	0.324 ± 0.0122
GCACGA	0.281 ± 0.0197
GCATGC	0.3 ± 0.0114
GCGGAA	0.245 ± 0.0256

Sequence	binding signal [fold-change vs cycle 0]
ACCGGC	0.106 ± 0.00697
CTTCGC	0.34 ± 0.0357
CGCGTA	0.224 ± 0.0194
CCCGCA	0.139 ± 0.0116
GCTGCA	0.256 ± 0.0235
CCCAGC	0.179 ± 0.0134
CAGGCC	0.16 ± 0.0134
CCGCAC	0.118 ± 0.0077
GGCCGA	0.0868 ± 0.00648
ACGCCT	0.304 ± 0.0301
CTCGGC	0.127 ± 0.0136
CCCGTC	0.236 ± 0.0162
CGACCA	0.322 ± 0.0112
GATCGC	0.301 ± 0.0313
CGGACA	0.354 ± 0.00613
CGTCGC	0.097 ± 0.00631

The sequences below were run against T3, SALL4 ZFC4 G921D (HT-SELEX) (Mus musculus, UniProt Q8BX22 870-940, G921D) (assay: HT-SELEX; high values mean tight binding). Conditions: protein: recombinant; vector His6-GST; dsDNA, one strand shown.
T3 sequence: T1 sequence with G52D
Procedure, shortened: as §1

Sequence	binding signal [fold-change vs cycle 0]
GGCCCA	0.245 ± 0.0696
TCGCCA	0.371 ± 0.0688
GGGCCC	0.178 ± 0.0632
CAGGGC	0.31 ± 0.0787
GCAAGC	0.429 ± 0.0449
ACGGCG	0.177 ± 0.0582
GCGAGC	0.229 ± 0.0707
AGGCGA	0.438 ± 0.0693
GAGGGC	0.323 ± 0.085
GGAAGA	1.12 ± 0.0151
GAGGCA	0.505 ± 0.1
ACGTGC	0.439 ± 0.0607
CAATAG	1.31 ± 0.0578
ATTTGG	1.1 ± 0.038
CACAGC	0.442 ± 0.0707
GCACGA	0.432 ± 0.0801
ATGGAG	1.04 ± 0.0381
GCATGC	0.437 ± 0.0507
GCGGAA	0.373 ± 0.0585
ACTCCA	1.03 ± 0.0296

Sequence	binding signal [fold-change vs cycle 0]
ACCGGC	0.227 ± 0.0683
CTTCGC	0.455 ± 0.0772
CGCGTA	0.34 ± 0.0644
CCCGCA	0.246 ± 0.066
GCTGCA	0.379 ± 0.0774
CCCAGC	0.297 ± 0.0797
AGGATG	1.04 ± 0.0274
CAGGCC	0.277 ± 0.0643
CCGCAC	0.22 ± 0.0597
GGCCGA	0.196 ± 0.0603
ACGCCT	0.443 ± 0.0612
CTCGGC	0.231 ± 0.0599
CCCGTC	0.34 ± 0.0606
CGACCA	0.456 ± 0.0665
ATAGCA	1.23 ± 0.0807
GATCGC	0.461 ± 0.0896
CGGACA	0.472 ± 0.0628
ATACCA	1.35 ± 0.0639
CGTCGC	0.194 ± 0.077
CAAATG	1.17 ± 0.0276
